Source: the OligoGym collection

target: BZW1; assay: pooled miR-30 sensor sort-seq; sequence = guide strand; conditions: shRNA
Note: reference of the scale not given here.

Sequence	sensor-assay potency score (higher = more potent)
TTGTGAAGTGTTCAACACTTTG	-1.21
TTCAAGAACAGCAGCAGCTTTT	-0.773
TGAAACTCCTTCTTTAACCAAA	-0.866
TTGCTCAAGGAAAACACTCTTC	-0.371
TTAACTTGTTAAAAACCTGAGC	-0.612
TTCTTCTTCAGCATTTTTGAGC	-0.679

target: C10orf129; assay: as above; conditions: shRNA

Sequence	sensor-assay potency score (higher = more potent)
TACATCTCTGGATTTGCAGATA	-0.615
AACTTCTTGAAATCCAACCACC	-1.25
TGTAGGTCTGCTTTGGAGGGGC	-0.275
TTATCTGACACCAGGAGCTTGG	-0.78
ATACTGGGAATACTCGACCATT	-1.34
TTCTTGAAATCCAACCACCCAT	-0.764
TCTTGAAATCCAACCACCCATC	-1.29
TTTAGAACAGTCTCAGGGCAGA	-0.497
AACTTGAATCAACTTCTTGAAA	-1.71
TAGCTCTTATCTGACACCAGGA	-0.145
ATAGCTCTTATCTGACACCAGG	-1.02
TGACACAGAAACACACAGGCTC	0.78

target: C10orf27; assay: as above; conditions: shRNA

Sequence	sensor-assay potency score (higher = more potent)
TATCTTCGTTTTCTTCGGGGAT	-0.791
TAAAAGGTGATATCTTCGTTTT	-1.08
TTTAGTAAGAGTTTTCACGGTA	0.259
TTCGATGTCTTCTTCTCTGTGT	0.791
TTCTTCTCTGTGTTCTGGCTTG	-0.353
TGATATCTTCGTTTTCTTCGGG	0.224
TCGAAATCCACAATCCCTGGGA	0.448
TTGGATGTGGGTCACGTGCTGG	-0.839
ATATCTTCGTTTTCTTCGGGGA	-0.103
TTTTGTAAAAGGTGATATCTTC	-0.0398
TTTCGCTTTTTGTAAAAGGTGA	-0.648
TTCTTCTCCAGTTTCAGCTCAG	-0.249

target: C11orf49; assay: as above; conditions: shRNA

Sequence	sensor-assay potency score (higher = more potent)
TTTTGCAAGTGAAATCATCTTC	0.664
TTCTCCAACAGGCCACAGCGGT	-1.61
TTTCACATGTTTGTTTAGCTAT	-0.281
TTGGCTAATATCTTCCCTGTTT	-0.438
AAATATTCAGTGAAGAACCTGG	0.285
TAACACTAGGGTAAACCCCTGG	-0.37
TAGCTATTAGACACAAAGGGGT	-0.34
TTTCTGAGTGAGCTCCAGCGGG	-0.907
TTCATGGTCAGCAAATCGCCAT	-0.72
TTAGCTATTAGACACAAAGGGG	-0.469
